According to PubChem BioAssay (Tox21):
Records with an inconclusive call do not appear. Calls of active or inactive are those of the source. Calls follow the shape of the dose curve; as a rule, active = well fitted cell-killing curve with a large enough effect in the repeat runs; inconclusive = weak or mixed curves, or effect the other way; inactive = flat fitted curve, though single readings scatter.

Experiment: qHTS RealTime-Glo MT Cell Viability Assay in HEK293 cells - 24 hour (AID 1224886); also: top concentration of the series differs between compounds; nearly all actives have a fitted effect of over 50% in size
Conditions: RealTime-Glo luminescence; series mostly up to 76.8 µM; activity change, negative = cytotoxicity: at the top concentration
Source text: National Center for Advancing Translational Sciences [NCATS]
NIH Chemical Genomics Center [NCGC]
U.S. Environmental Protection Agency [EPA]
National Institutes of Environmental Health Sciences [NIEHS]
National Toxicology Program [NTP]
U.S. Food and Drug Administration [FDA]
Measure of cell viability is critical in the cell-base assay. Analysis of cell viability is necessary for the characterization of cell responses to cytotoxic drugs and environmental stress. A RealTime-Glo MT Cell Viability Assay to monitor cell viability in real time of continues cell culture during 40 hours of compound treatment was used to screen Tox21 10K library compounds in Hek293 cells. The RealTime-Glo MT Cell Viability Assay is a nonlytic, homogeneous, bioluminescent method to measure cell viability in real time using a simple, plate-based method. The assay involves adding NanoLuc luciferase and a cell-permeant prosubstrate to cells in culture. Viable cells reduce the proprietary prosubstrate to generate a substrate for NanoLuc luciferase. This substrate diffuses from cells into the surrounding culture medium, where it is rapidly used by the NanoLuc Enzyme to produce a luminescent signal. The signal correlates with the number of viable cells, making the assay well suited for cytotoxicity studies.
Tox21 Assay Protocol Summary:
The mixture of Hek293 cell suspension and reagents were dispensed at 600cells/6 ul/well in 1536-well tissue culture treated black solid bottom plates using a Multidrop dispenser. After the assay plates were incubated at a 37 C/5% CO2 incubator for 5 hours, 23 nL of compounds dissolved in DMSO, positive and negative controls was transferred to the assay plate by a pintool work station. The plates were incubated at 37 C for 40 hours. The luminescence intensity were measured at 0h, 8h, 16h, 24h, 32h and 40h time points using ViewLux plate reader during compound treatment.
% is scaled to controls: 0 for no effect and ±100 for the full control effect.

SMILES | activity change, negative = cytotoxicity
C[N+]1(CC2COC(c3ccccc3)(c3ccccc3)O2)CCCCC1 (stereo not given) | -2.13% [at 15.8 µM] (inactive)
CCOC(=O)C(=O)CCCCCCl | 3.08% [at 35.3 µM] (inactive)
C=CCCC(=O)O | 4.57% (inactive)
CCCCCCCC1CCCC1=O (stereo not given) | 22.3% (inactive)
CC(=O)Oc1cccc(C)c1 | 4.07% [at 35.3 µM] (inactive)
CN1[C@@H]2CC[C@H]1CC(OC(=O)C(O)c1ccccc1)C2 (stereo not given in full) | 1.75% [at 35.3 µM] (inactive)
CC(C)C(=O)OC(=O)C(C)C | 1.57% (inactive)
Cc1ccc(C(=O)Nc2ccc(S(=O)(=O)O)c3cc(S(=O)(=O)O)cc(S(=O)(=O)O)c23)cc1NC(=O)c1cccc(NC(=O)Nc2cccc(C(=O)Nc3cc(C(=O)Nc4ccc(S(=O)(=O)O)c5cc(S(=O)(=O)O)cc(S(=O)(=O)O)c45)ccc3C)c2)c1 | -0.0933% [at 35.3 µM] (inactive)
C[N+]12CCC(CC1)C(OC(=O)C(O)(c1ccccc1)c1ccccc1)C2 (stereo not given) | 1% [at 35.3 µM] (inactive)
CCCCCCCCCCCCCCCCCCO | -1.42% [at 35.3 µM] (inactive)
O=S(=O)(O)c1cccc(S(=O)(=O)O)c1 | 16.8% (inactive)
C=CC(C)(CCC=C(C)C)OC(=O)CC (stereo not given) | 4.45% (inactive)
CC(C)(CCC(=O)O)C(=O)O | 0.586% (inactive)
CN(C)C(=O)Oc1cccc([N+](C)(C)C)c1 | 3.88% [at 35.3 µM] (inactive)
O=C(O)CNC(=O)c1ccccc1 | 2.18% [at 35.3 µM] (inactive)
CCCCCCC1CCC(=O)O1 (stereo not given) | -0.855% (inactive)
CC(C)C[C@@H](N)C(=O)O | 1.4% [at 15.8 µM] (inactive)
c1ccc2sc(SN3CCOCC3)nc2c1 | 0.274% [at 35.3 µM] (inactive)
COc1cc(C(=O)OC(COCCC(C)C)CN2CCOCC2)cc(OC)c1OC (stereo not given) | -13.5% [at 35.3 µM] (inactive)
CC(C)COC(=O)c1ccc(N)cc1 | -11.2% [at 35.3 µM] (inactive)

SMILES | activity change, negative = cytotoxicity
CC1=NS(=O)(=O)c2cc(Cl)ccc2N1 | 2.16% [at 35.3 µM] (inactive)
CO[C@@]1(NC(=O)C(C(=O)O)c2ccc(O)cc2)C(=O)N2C(C(=O)O)=C(CSc3nnnn3C)CO[C@@H]21 (stereo not given in full) | 4.65% [at 35.3 µM] (inactive)
C=COC(=O)C(C)(CC)CCC(C)C (stereo not given) | 8.82% (inactive)
CC(C#N)(CCC(=O)O)N=NC(C)(C#N)CCC(=O)O (stereo not given) | 3.05% (inactive)
Cc1ccc(-c2ncc(Cl)cc2-c2ccc(S(C)(=O)=O)cc2)cn1 | -18.3% [at 35.3 µM] (inactive)
NC(=O)N1c2ccccc2CC(=O)c2ccccc21 | 0.97% [at 35.3 µM] (inactive)
CCCCOCCOC(=O)CCCCCCCCC(=O)OCCOCCCC | 1.43% (inactive)
CCCCN1C=CN(C)C1 | 9.28% [at 15.8 µM] (inactive)
CCOC(=O)C1=NOC(c2ccccc2)(c2ccccc2)C1 | 3.3% (inactive)
CCCCCC(C)N (stereo not given) | 4.51% [at 35.3 µM] (inactive)
NO | -14.7% (inactive)
CC1=CC(=O)[C@H]2C[C@@H]1C2(C)C | -0.756% (inactive)
CC(C)CC(C)(N)C#N (stereo not given) | 3.07% (inactive)
CCCc1ncc(C[n+]2ccccc2C)c(N)n1 | 0.376% [at 35.3 µM] (inactive)
OCCCCCO | 4.39% (inactive)
CN1CCC(=C2c3ccccc3CCc3cccnc32)CC1 | -9.32% [at 35.3 µM] (inactive)
CCOC(=O)OC(C)OC1=C(C(=O)Nc2ccccn2)N(C)S(=O)(=O)c2ccccc21 (stereo not given) | 1.06% [at 35.3 µM] (inactive)
NC(N)=NCCN1CCCCCCC1 | -3.39% [at 0.29 µM] (inactive)
C=CCCCCCCCCC(=O)OCC | 11.8% (inactive)
N[C@H](C(=O)O)[C@@H](O)c1ccc(O)c(O)c1 | 3.69% [at 35.3 µM] (inactive)
